JMJD2A Tudor inh = JMJD2A Tudor domain (human) inhibition; Potency, µM (titrated, usually from 114 µM), actives largely listed as inhibitors; AID 504339; AlphaScreen JMJD2A-Tudor / H3K4me3 peptide binding; 4.4% of 390,000 active; note: nearly all actives have a fitted effect of over 50% in size
G9a block = inhibitors of human histone lysine methyltransferase G9a | Q96KQ7 | G9a H3K9 monomethylation, AlphaScreen, 2 h | Potency, µM (series often up to 102 µM), most hits filed as inhibitors | 8.8% of 350,000 active | AID 504332; note: nearly all actives have a fitted effect of over 75% in size
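Signal arises when biotinylated H3K9 peptide, once monomethylated, bridges streptavidin donor and antibody-captured acceptor beads. Enzyme at 20 nM was preincubated 15 min with test compounds; peptide 500 nM and SAM 20 uM then reacted for 2 h.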
BAZ2B block = blocks human BAZ2B; AlphaScreen BAZ2B-H3K14Ac peptide displacement; Potency, µM (top dose mostly 114 µM), actives largely listed as inhibitors; AID 504333; 4.4% of 360,000 active; Q9UIF8; note: nearly all actives have a fitted effect of over 60% in size
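In this displacement format the biotinylated H3(5-23) peptide acetylated at Lys14 serves as ligand at 50 nM, with BAZ2B at 50 nM in PBS pH 7.4 containing 0.01% Tween-20. Donor and acceptor beads are 10 ug/mL final.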
HP1b binding inh = inhibitors of HP1-beta chromodomain binding to methylated histone tails; P83916; AlphaScreen HP1-beta / biotin-H3K9me3 peptide binding; Potency, µM (top dose mostly 114 µM), most hits filed as inhibitors; 0.56% of 390,000 active; AID 540317; note: nearly all actives have a fitted effect of over 70% in size
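AlphaScreen: HP1-beta (50 nM) preformed 30 min with biotin-H3(1-18)K9me3 peptide (50 nM) in PBS pH 7.4, 0.01% Tween-20. Compound added for 30 min at RT, then streptavidin donor/nickel chelate acceptor beads (10 ug/mL) for 30 min.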
Sfp PPTase inh = blocks B. subtilis Sfp PPTase activity; Potency, µM, actives largely listed as inhibitors; Biochemical Sfp PPTase activity, qHTS; Q9F4F7; 3.5% of 310,000 active;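 note: the enzyme is Sfp with the accession as filed and its product quenches rhodamine fluorescence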
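Fluorescence-quenching assay with 15 nM Sfp, 5 uM rhodamine-CoA and 12.5 uM BHQ-2-labelled ybbR peptide in pH 7.6 Hepes/MgCl2 buffer. Enzyme was pre-incubated with compound for 15 min at room temperature. Rate was taken from the 30-min fluorescence change (525/598 nm).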
L3MBTL1 inh = inhibitors of human L3MBTL1; AID 485360; Q9Y468; Potency, µM (titrated, usually from 57.1 µM), usual class: inhibitors; 0.66% of 230,000 active; AlphaScreen L3MBTL1–H3K9me1 peptide binding; note: nearly all actives have a fitted effect of over 60% in size
Target sequence (Q9Y468 whole entry, looked up): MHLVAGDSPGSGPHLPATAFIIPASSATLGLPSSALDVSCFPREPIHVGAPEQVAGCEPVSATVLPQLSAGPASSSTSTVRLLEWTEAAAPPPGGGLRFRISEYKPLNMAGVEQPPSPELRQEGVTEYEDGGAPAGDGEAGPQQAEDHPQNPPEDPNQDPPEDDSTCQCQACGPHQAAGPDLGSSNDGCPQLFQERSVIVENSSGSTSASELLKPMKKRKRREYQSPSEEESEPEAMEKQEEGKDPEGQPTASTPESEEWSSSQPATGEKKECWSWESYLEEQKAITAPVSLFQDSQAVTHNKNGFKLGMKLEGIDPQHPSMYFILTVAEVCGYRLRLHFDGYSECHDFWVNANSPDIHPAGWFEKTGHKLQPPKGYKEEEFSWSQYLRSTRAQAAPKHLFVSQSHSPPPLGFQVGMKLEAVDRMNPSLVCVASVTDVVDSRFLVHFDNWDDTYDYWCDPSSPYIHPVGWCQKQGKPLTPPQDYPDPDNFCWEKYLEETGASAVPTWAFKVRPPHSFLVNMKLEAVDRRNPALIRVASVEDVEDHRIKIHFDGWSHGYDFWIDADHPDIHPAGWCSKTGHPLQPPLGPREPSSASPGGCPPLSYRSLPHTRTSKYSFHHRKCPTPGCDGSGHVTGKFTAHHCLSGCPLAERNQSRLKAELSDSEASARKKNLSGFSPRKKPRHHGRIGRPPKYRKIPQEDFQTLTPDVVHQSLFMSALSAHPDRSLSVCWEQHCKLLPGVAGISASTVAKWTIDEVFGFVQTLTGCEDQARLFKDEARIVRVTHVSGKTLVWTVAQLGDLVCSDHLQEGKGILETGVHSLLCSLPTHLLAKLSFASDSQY
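AlphaScreen proximity signal between nickel-chelate acceptor and streptavidin donor beads (final 10 ug/mL) reports binding of 50 nM L3MBTL1 to 75 nM biotin-H3 K9me1 peptide; complex incubated with compounds 30 min at room temperature; cefsulodin titration as control.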
Hits are given with their value; n = inactive; u = inconclusive; x = not tested or not shown; [ ] = another dose, or the depositor's remark. Compounds with a hit are over-represented: about 12% of the library has one in this group of screens. Calls come from the whole dose curve; as a rule, active = well fitted curve in the direction sought with a large enough effect; inconclusive = small, poorly fitted or top-dose-only effect, or another doubt; inactive = no such curve, though single readings can be large; an effect the other way counts as inactive or inconclusive.

SMILES	JMJD2A Tudor inh	G9a block	BAZ2B block	HP1b binding inh	Sfp PPTase inh	L3MBTL1 inh
Cc1cc(C)cc(OCC(=O)OCCN2C(=O)c3ccccc3C2=O)c1	n	56µM	n	n	n	x
C=CCc1cccc(Cl)c1OCCCNC1CCCC1	50µM	x	u	n	n	n
COc1ccc(C(CNC(=O)c2ccccc2SC)N(C)C)cc1 (stereo not drawn)	n	7.94µM	n	n	n	n
COc1ccc2ccccc2c1/C=N/Nc1ccc(Cl)c(C(=O)O)c1	n	45µM	u	u	n	x
Cn1cccc1CC(=O)N/N=C/c1cccc([N+](=O)[O-])c1	u	u	u	n	n	n
O=C(NCc1ccc(F)cc1)c1cc2c(=O)n3ccccc3nc2s1	n	n	n	n	x	x
O=C(Nc1ccccc1C(F)(F)F)N1CCC(CN2CCc3ccccc3C2)CC1	n	n	n	n	x	x
CCCN(CCC)CCCNC(=S)Nc1ccc2nc(N3CCCC3)cc(C)c2c1	u	40µM	n	n	n	x
Cc1ccc(C(=O)NN2C(=O)CSC2=S)cc1	n	n	n	n	n	n
CCC(C)(C(=O)NC1CCCC1)N(Cc1cccs1)C(=O)c1ccccn1 (stereo not drawn)	n	n	n	n	n	x
CCN1CCN(CCCOc2ccccc2-c2ccccc2)CC1	22.4µM	x	28.2µM	n	u	n
CCOc1ccc(N2C(=O)C3C(c4ccccc4F)NN(C(=O)c4ccc(C)cc4)C3C2=O)cc1 (stereo not drawn)	n	50µM	n	n	n	n
COC(=O)c1sc2nc(-c3ccccc3)nc(N3CCN(C)CC3)c2c1C	u	u	u	n	50µM	n
O=C(NCCc1ccccc1)C(=O)NCC1OCCCN1S(=O)(=O)c1ccc(F)cc1 (stereo not drawn)	n	n	n	n	n	x
CCc1ccc(CN2CCc3nc(N4CCN(CC)CC4)ncc3C2)cc1	u	u	56.2µM	n	x	x
COc1cccc(/C=N/NC(=O)C(=O)N2CCCC2)c1O	79µM	u	16µM	n	n	22µM
CCN(c1ccccc1)c1nc(=O)c2cccnc2s1	n	35µM	n	n	n	n
Cc1[nH]n(-c2ccccc2)c(=O)c1/C=N/NC(=O)COc1ccccc1[N+](=O)[O-]	79µM	n	79µM	n	n	n
CCOc1ccc(NC(=O)CN(C)C(=O)c2ccc(N3CCCCC3)c([N+](=O)[O-])c2)cc1OCC	u	50µM	u	n	x	n
C=C1N[C@]2(C(=O)COC(C)=O)[C@@H](C[C@H]3[C@@H]4CCC5=CC(=O)C=C[C@]5(C)[C@H]4[C@@H](O)C[C@@]32C)O1	x	n[12.7 µM]	x	x	n	x
O=C(O)c1ccc([N+](=O)[O-])cc1-c1cc([N+](=O)[O-])ccc1C(=O)O	n	x	x	n	x	x
COc1ccc2nc(NC(=O)C3CCCN3S(=O)(=O)c3ccc(C)cc3)sc2c1 (stereo not drawn)	n	n	n	n	n	n
CSc1nc(N2CCOCC2)c2c(c1C#N)CC(C)(C)OC2	n	n	n	n	n	x
CCOc1cc([N+](=O)[O-])c2nc(N)sc2c1	n[11.4 µM]	n[12.7 µM]	n	n	n	x
CN(C)C(=O)COc1ccc2c3c(c(=O)oc2c1)CCCC3	n	n[0.501 µM]	n	n	n	n[2.29 µM]
SMILES	JMJD2A Tudor inh	G9a block	BAZ2B block	HP1b binding inh	Sfp PPTase inh	L3MBTL1 inh
O=[N+]([O-])c1ccc(N2CCN(Cc3ccncc3)CC2)cc1	22.4µM	31.6µM	50.1µM	u	n	n
Cc1ccc(NC(=O)/C(C#N)=C/c2cc(C)n(-c3ccc(Br)cc3)c2C)cc1C	n	n	n	n	x	x
COc1cccc(C2c3[nH]c4ccccc4c3CCN2Cc2cnc(C)s2)c1OC (stereo not drawn)	u	n	25.1µM	n	n	n
C=CCc1cccc(/C=N/NC(=O)CCCNc2ccc(C)cc2)c1O	u	n	32µM	u	n	n
Cc1oc(=O)c(NC(=O)c2cccc(Cl)c2)cc1C(=O)c1ccccc1	n	n[0.0925 µM]	n	n	8.9µM	n
COC(=O)CCC(C(=O)CN1C(=O)c2ccccc2C1=O)N1C(=O)c2ccccc2C1=O (stereo not drawn)	n	x	x	u	x	x
COc1cccc(OC)c1C(=O)NC(=S)Nc1ccc2c(c1)C(=O)N(C)C2=O	n	u	n	n	n	n
Cc1nc2sc(C(c3ccco3)N3CCN(C(c4ccccc4)c4ccccc4)CC3)c(O)n2n1 (stereo not drawn)	50.1µM	25.1µM	u	n	7.94µM	u
CCOC(=O)C(C)Sc1nc(N2CCOCC2)c2c(c1C#N)CC(C)(C)OC2 (stereo not drawn)	n	x	x	n	x	x
COc1ccc(Oc2ncc3nc(C)c(=O)n(C[C@H]4CCCO4)c3n2)cc1	x	n[0.501 µM]	x	x	n	x
COC(=O)c1cccc(NC(=O)CC2C(=O)NCCN2C(=O)Nc2cc(C)cc(C)c2)c1 (stereo not drawn)	n	n	n	n	n	x
c1ccc(Nc2nc(-c3ccccc3)c(-c3ccccc3)s2)cc1	n	x	x	n	x	x
Brc1ccccc1OCCCCN1CCCCC1	n	n	n	n	n	n
CC(C)(C)N=C1NN=C(c2ccc(S(=O)(=O)N3CCCCC3)cc2)CS1	n	35µM	n	n	x	n
CCCCOc1ccc(C(=O)NCCOc2cccc(OC)c2)cc1	n	n	n	n	n	x
S=c1[nH]nc(-c2cccs2)n1Cc1ccccc1	u	u	n	n	n	n
N#CC1=C(N)Oc2cc3ccccc3cc2C1c1cccs1 (stereo not drawn)	n	n[0.0925 µM]	n	n	79µM	n
O=C(COC(=O)c1ccccn1)NCc1ccc(Cl)cc1Cl	n	28.2µM	u	n	x	n
COc1ccc(C=C2C(=O)c3ccccc3C2=O)cc1O	u	13µM	10µM	u	n	x
CC(C)OC(=O)[C@@H]1CC[C@H](C)[C@@H](CCC[C@@H]2C[C@@H](O)C[C@H](CC#N)O2)O1	x	x	x	x	n	x
COc1cc(/C=N/Nc2nnc3c(n2)[nH]c2ccccc23)ccc1O	u	u	n	n	56µM	n
S=c1[nH]nc(-c2ccc(Cl)cc2)n1Cc1ccccc1	u	1.4µM	n	n	n	n
CN(C)C(=O)c1ccc(-c2cc[nH]c(=O)c2N)cc1	n	x	x	x	x	x
CCc1cccc(NC(=O)C2CCCN(c3ncnc4onc(-c5ccc(F)cc5)c34)C2)c1 (stereo not drawn)	n	n	n	n	x	x
CC1(C)Cc2c(c(=S)nc(-c3ccccc3)n2Cc2cccnc2)CO1	n	35µM	n	n	n	n
CCCCCCN1C=CC=C/C1=C\C=C(C#N)C#N	u	n[12.7 µM]	35µM	n	n	u
Cc1ccccc1NS(=O)(=O)c1c(C(=O)N2CCCCCC2)c(C)n(C)c1C	n	n	n	n	n	x
COc1ccc(OC)c(-n2c(-c3cnccn3)n[nH]c2=S)c1	n	10µM	u	n	n	x

Screening results from PubChem BioAssay.
